Our source for the inhibition values is ChEMBL document CHEMBL3433997, “St. Jude Leishmania screening dataset” (2016).

SMILES strings stand for the structures.

In one assay the target is Hexose transporter 1 (Plasmodium falciparum) (UniProt O97467). Description: ST_JUDE_LEISH: Cytotoxicity at 2uM final concentration against transgenic Leishmania Mexicana promastigotes LmPfHT that are glucose transport deficient and complemented with the Plasmodium falciparum hexose transporter. Activity is measured by DNA content using SYBR green in vitro. The assay is classed as functional.
As to `COc1cc2c(cc1OC)CN(c1cc(N)c3cc(OC)c(OC)cc3n1)CC2`, the inhibition (commonly the relative decrease from the control value, in per cent) was 0.25%.
As to `CCCCSc1ccc2nc(-c3c[nH]c4ccc(C#N)cc34)cn2c1`, the inhibition stood at 3.17%.
Regarding `O=C(NCC1CCCCC1)c1cc(=O)c2ccccc2o1`, the inhibition came to 10.2%.
The same measure, in the same setting: the value for `CCCC(=O)NC(c1cccs1)c1cc(Cl)c2cccnc2c1O` (stereo not given) was 1.83%; that for `Cc1cc2ccc(-c3cccc(CN)c3)cc2nc1N` was 1.15%; that for `COc1cccc(C(=O)Nc2nonc2-c2ccc(OC)c(OC)c2)c1` was 2.49%.
The same measure, in the same setting: the value for `Cc1cccc2nc(-c3cccc(-c4cccc(CNCCN5CCNCC5)c4)c3)[nH]c12` was -3.8%; that for `N=c1[nH]c2cccc3ccc4cccc1c4c32` was 9.29%; that for `COCCNCc1ccc(-c2cccc(CNC3CCN(Cc4ccccc4)CC3)c2)cc1` was 3.16%.
On to `CC(C)Sc1nc2c(c(=O)n1Cc1ccco1)C1(CCCCC1)Cc1ccccc1-2`, for which the inhibition amounted to 2.03%.
Same read-out and setting: as for `COc1ccc(CC(=O)NC(CCCN2CCC(c3ccccc3)CC2)c2ccc(Cl)c(Cl)c2)cc1OC` (stereo not given), the figure is 2.2%.
For the compound `CCc1cn2c3c(cc(C(=O)N[C@@H](Cc4ccccc4)[C@H](O)CNCc4ccccc4C)cc13)N(C)S(=O)(=O)CC2`, the inhibition was determined as 2.3%.
Turning to `O=C(CCCCCNC(=O)c1ccc(O)c(-c2ccc(Cl)c(Cl)c2)c1)NCc1cccc2ccccc12`, the inhibition amounted to 2.12%.
On to `CC(C)CNC(=O)CN1C(=O)C(c2ccccc2)(c2ccccc2)N=C1N`, for which the inhibition was determined as 4.66%.
With `Cc1c(C)c2c(c(C)c1O)CC[C@](C)(C(=O)N1CCC(CCN3CCC(c4c[nH]c5ccccc45)CC3)CC1)O2`, the inhibition was -1.76%.
`CCOc1cc(Br)c(C(C)NC(=O)c2cccc(OC)c2)cc1OCC` (stereo not given): the inhibition was 0.03%.
The same measure, in the same setting: the value for `C(=Cc1ccccc1)C=NN=c1cc[nH]c2ccccc12` was 1.5%; that for `CC(C)Oc1cc(-c2ccc(S(C)(=O)=O)cc2)nc(N(Cc2cccc(F)c2F)Cc2cccc(F)c2F)n1` was 0.65%.
The same measure, in the same setting: as for `Cc1cccc(C(=O)Nc2ccnc(N3CCC(N(C)Cc4ccccc4)CC3)c2)c1`, the figure is -0.98%; as for `O=C(NC(=S)NCc1ccncc1)c1ccccc1`, -1.93%; as for `Nc1nc(N)c2c(ccc3c2ccn3Cc2ccc3c(c2)OCO3)n1`, 97.5%.
Same read-out and setting: as for `Nc1cccc(CNCc2ccc(-c3ccc(-c4nc5cc(F)ccc5[nH]4)s3)cc2)c1`, the figure is 0.25%.
Regarding `CC1CCCN(C(=O)C(C)Nc2cc(Cl)ccc2N2CCOCC2)C1` (stereo not given), the inhibition came to 1.09%.
Still for that read-out and setting: the value for `Nc1nc(N)c2c(ccc3c2ccn3CCCF)n1` was 5.24%.
For the compound `Clc1ccc2c(N3CCN(CCN4CCN(c5ccnc6cc(Cl)ccc56)CC4)CC3)ccnc2c1`, the inhibition amounted to 0.23%.
Still for that read-out and setting: as for `CN(CCN)Cc1ccc(-c2ccc(-c3nc4cc(C(F)(F)F)ccc4[nH]3)s2)cc1`, the figure is 14.8%; as for `CCN1CCN(c2cc(C)c3cc(NC(=O)c4ccc([N+](=O)[O-])c(C)c4)ccc3n2)CC1`, 5.06%.
On the same count and under the same terms, the value for `Cc1nc(-c2cccc(Nc3nccc(NCC(O)c4ccccc4C)n3)c2)cs1` (stereo not given) was 3.57%; that for `CC(C)=CCc1c(-c2ccc(O)cc2O)oc2c3c(cc(O)c2c1=O)OC(C)(C)C=C3` was 4.6%; that for `O=C(/C=C/c1ccc(Cl)c(Cl)c1)NC1CCC(CN2CCC(Cc3c[nH]c4ccccc34)CC2)CC1` (stereo not given) was 3.43%.
On the same count and under the same terms, as for `CC(C)(CN)c1nc(-c2ccc(Cl)c(O)c2)c(-c2ccnc(N)n2)[nH]1`, the figure is -0.81%.
On to `CCCCCn1c(Sc2ccc(C#N)c([N+](=O)[O-])c2)nnc1-c1ccccc1`, for which the inhibition came out at 9.62%.
Consider `COc1cc2nc(N3CCC(CNC(=O)c4ccc(-c5ccc(C(=O)N(C)C)cc5OCCO)cc4)CC3)nc(N)c2cc1OC`, for which the inhibition is 2.24%.
The same measure, in the same setting: the value for `CCOc1cc(CNCCCCCCNCc2cc(OCC)c(OCC)c3ccccc23)c2ccccc2c1OCC` was 12.1%; that for `O=C(N[C@H](CC1CCCCC1)C(=O)NC1CCCc2ccccc21)c1ccc(O)c(-c2cccc([N+](=O)[O-])c2)c1` (stereo not given in full) was 0.18%.
Same read-out and setting: as for `CC(C)(CNC(=O)[C@H]1CCCN1)c1nc(-c2ccc(Cl)c(O)c2)c(-c2ccncc2)[nH]1`, the figure is 8.03%.
On to `Nc1nccc(-c2ccc3c(-c4cccc(F)c4)cnc(N)c3c2)n1`, for which the inhibition is 3.51%.
Still for that read-out and setting: the value for `CCNc1cc(C(=O)N[C@@H](Cc2ccccc2)[C@H](O)CNC(CC)c2cccc(Cl)c2)cc(N2CCCCS2(=O)=O)c1` (stereo not given in full) was 1.05%.
The same measure, in the same setting: as for `O=C(NC(=O)c1ccccc1)NC1CCN(c2ccnc3cc(Cl)ccc23)C1` (stereo not given), the figure is 1.75%; as for `O=C(O)c1ccc(-c2c[nH]c3ncc(-c4ccc(Cl)cc4)cc23)cc1`, -0.34%.

For another assay, the target named is Glucose transporter (Leishmania mexicana) (UniProt O61059). As to the kind of experiment: ST_JUDE_LEISH: Cytotoxicity at 2uM final concentration against transgenic Leishmania Mexicana promastigotes LmGT2 that are glucose transport deficient and complemented with the L. Mexicana glucose transporter 2. Activity is measured by DNA content using SYBR green in vitro. It is filed as functional.
As for `COc1cc2c(cc1OC)CN(c1cc(N)c3cc(OC)c(OC)cc3n1)CC2`, the inhibition was -1.39%.
On the same count and under the same terms, as for `CCCCSc1ccc2nc(-c3c[nH]c4ccc(C#N)cc34)cn2c1`, the figure is 3.81%.
For `O=C(NCC1CCCCC1)c1cc(=O)c2ccccc2o1`, the inhibition was 11.7%.
The same measure, in the same setting: the value for `CCCC(=O)NC(c1cccs1)c1cc(Cl)c2cccnc2c1O` (stereo not given) was -0.61%; that for `Cc1cc2ccc(-c3cccc(CN)c3)cc2nc1N` was 0.73%; that for `COc1cccc(C(=O)Nc2nonc2-c2ccc(OC)c(OC)c2)c1` was 1.34%.
Still for that read-out and setting: the value for `Cc1cccc2nc(-c3cccc(-c4cccc(CNCCN5CCNCC5)c4)c3)[nH]c12` was 0.48%.
With `N=c1[nH]c2cccc3ccc4cccc1c4c32`, the inhibition was found to be 7.95%.
With `COCCNCc1ccc(-c2cccc(CNC3CCN(Cc4ccccc4)CC3)c2)cc1`, the inhibition was 4.77%.
Still for that read-out and setting: the value for `CC(C)Sc1nc2c(c(=O)n1Cc1ccco1)C1(CCCCC1)Cc1ccccc1-2` was 1.54%; that for `COc1ccc(CC(=O)NC(CCCN2CCC(c3ccccc3)CC2)c2ccc(Cl)c(Cl)c2)cc1OC` (stereo not given) was 0.22%.
Consider `CCc1cn2c3c(cc(C(=O)N[C@@H](Cc4ccccc4)[C@H](O)CNCc4ccccc4C)cc13)N(C)S(=O)(=O)CC2`, for which the inhibition came to 1.96%.
On to `O=C(CCCCCNC(=O)c1ccc(O)c(-c2ccc(Cl)c(Cl)c2)c1)NCc1cccc2ccccc12`, for which the inhibition was determined as 3.98%.
In the case of `CC(C)CNC(=O)CN1C(=O)C(c2ccccc2)(c2ccccc2)N=C1N`, the inhibition turned out to be 2.29%.
Consider `Cc1c(C)c2c(c(C)c1O)CC[C@](C)(C(=O)N1CCC(CCN3CCC(c4c[nH]c5ccccc45)CC3)CC1)O2`, for which the inhibition is -0.6%.
For the compound `CCOc1cc(Br)c(C(C)NC(=O)c2cccc(OC)c2)cc1OCC` (stereo not given), the inhibition was -0.19%.
On the same count and under the same terms, the value for `C(=Cc1ccccc1)C=NN=c1cc[nH]c2ccccc12` was -2.14%; that for `CC(C)Oc1cc(-c2ccc(S(C)(=O)=O)cc2)nc(N(Cc2cccc(F)c2F)Cc2cccc(F)c2F)n1` was -2.49%.
Take `Cc1cccc(C(=O)Nc2ccnc(N3CCC(N(C)Cc4ccccc4)CC3)c2)c1`: the inhibition is -0.83%.
Same read-out and setting: as for `O=C(NC(=S)NCc1ccncc1)c1ccccc1`, the figure is 1.6%.
On the same count and under the same terms, as for `Nc1nc(N)c2c(ccc3c2ccn3Cc2ccc3c(c2)OCO3)n1`, the figure is 93.7%; as for `Nc1cccc(CNCc2ccc(-c3ccc(-c4nc5cc(F)ccc5[nH]4)s3)cc2)c1`, -1.11%; as for `CC1CCCN(C(=O)C(C)Nc2cc(Cl)ccc2N2CCOCC2)C1` (stereo not given), -0.78%.
In the case of `Nc1nc(N)c2c(ccc3c2ccn3CCCF)n1`, the inhibition was 0.69%.
Take `Clc1ccc2c(N3CCN(CCN4CCN(c5ccnc6cc(Cl)ccc56)CC4)CC3)ccnc2c1`: the inhibition is 0.08%.
As for `CN(CCN)Cc1ccc(-c2ccc(-c3nc4cc(C(F)(F)F)ccc4[nH]3)s2)cc1`, the inhibition stood at 11.4%.
On to `CCN1CCN(c2cc(C)c3cc(NC(=O)c4ccc([N+](=O)[O-])c(C)c4)ccc3n2)CC1`, for which the inhibition was 7.26%.
Same read-out and setting: as for `Cc1nc(-c2cccc(Nc3nccc(NCC(O)c4ccccc4C)n3)c2)cs1` (stereo not given), the figure is 3.17%; as for `CC(C)=CCc1c(-c2ccc(O)cc2O)oc2c3c(cc(O)c2c1=O)OC(C)(C)C=C3`, 6.57%.
As for `O=C(/C=C/c1ccc(Cl)c(Cl)c1)NC1CCC(CN2CCC(Cc3c[nH]c4ccccc34)CC2)CC1` (stereo not given), the inhibition came to 3.79%.
Same read-out and setting: as for `CC(C)(CN)c1nc(-c2ccc(Cl)c(O)c2)c(-c2ccnc(N)n2)[nH]1`, the figure is -1.58%; as for `CCCCCn1c(Sc2ccc(C#N)c([N+](=O)[O-])c2)nnc1-c1ccccc1`, 4.33%.
Still for that read-out and setting: as for `COc1cc2nc(N3CCC(CNC(=O)c4ccc(-c5ccc(C(=O)N(C)C)cc5OCCO)cc4)CC3)nc(N)c2cc1OC`, the figure is 1.27%; as for `CCOc1cc(CNCCCCCCNCc2cc(OCC)c(OCC)c3ccccc23)c2ccccc2c1OCC`, 103%; as for `O=C(N[C@H](CC1CCCCC1)C(=O)NC1CCCc2ccccc21)c1ccc(O)c(-c2cccc([N+](=O)[O-])c2)c1` (stereo not given in full), 0.88%.
Same read-out and setting: the value for `CC(C)(CNC(=O)[C@H]1CCCN1)c1nc(-c2ccc(Cl)c(O)c2)c(-c2ccncc2)[nH]1` was 8.28%; that for `Nc1nccc(-c2ccc3c(-c4cccc(F)c4)cnc(N)c3c2)n1` was -0.84%.
As for `CCNc1cc(C(=O)N[C@@H](Cc2ccccc2)[C@H](O)CNC(CC)c2cccc(Cl)c2)cc(N2CCCCS2(=O)=O)c1` (stereo not given in full), the inhibition is -0.27%.
On to `O=C(NC(=O)c1ccccc1)NC1CCN(c2ccnc3cc(Cl)ccc23)C1` (stereo not given), for which the inhibition stood at 0.92%.
The same measure, in the same setting: the value for `O=C(O)c1ccc(-c2c[nH]c3ncc(-c4ccc(Cl)cc4)cc23)cc1` was -0.05%.
